# aDG glyco up: alpha-DG glycosylation activation; hit rate 0.22% among 360,000; activation, % at 10 µM; Pro5-aDG cells, alpha-DG glycosylation AlphaScreen (IIH6); 0% Pro5, 100% B10-LARGE cell signal;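 active = activation of at least 8% versus controls, or a plate z-score of at least 8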;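 also: Pro5 are CHO cells carrying HIG-tagged alpha-DG that lacks glycosylation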
# TAG inh: triacylglycerol accumulation inhibition. H9c2 cells, Nile Red lipid (TAG) fluorescence; cells loaded with 200 µM oleic acid. inhibition, % at 12.5 µM. hit rate 0.66% among 230,000;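 active = pattern-corrected inhibition of lipid staining of at least 50% with the nuclear-stain viability signal not falling by more than 50%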;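 also: 0% = DMSO wells and 100% = triacsin C control wells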
# MPTP block: inhibitors of mitochondrial permeability transition pore; isolated mouse mitochondria, Ca2+ swelling absorbance, 30 min; inhibition, % at 10 µM; hit rate 1.4% among 360,000; AID 602449;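 active = inhibition of 50% or more, scaled per plate between neutral and stimulator controls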;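 also: 0% = DMSO wells given calcium and 100% = 1 mM EGTA wells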
# NadD block: blocks S. aureus nicotinate mononucleotide adenylyltransferase | purified NadD enzyme, colorimetric absorbance read-out | inhibition, % at 20 µM | hit rate 0.78% among 360,000; in the data active = inhibition above about 26%
# * marks the source's active call; other numbers are inactive results; . = not tested or not shown. Hits are enriched below; roughly 2.7% of the tested compounds scored in any of these assays.
SMILES,aDG glyco up,TAG inh,MPTP block,NadD block
COc1cc(/C=C2\SC(N)=NC2=O)ccc1OCC(=O)Nc1ccc(C)cc1,1,.,0,1
COc1ccc(OC)c(S(=O)(=O)Nc2ccc(O)c3ccccc23)c1,3.2*,.,-1,-5
COc1cc(/C=C2/SC(=S)N(CC(=O)O)C2=O)ccc1OCC(=O)Nc1ccc(C)c(C)c1,0,8,-1,30*
CC(=O)NC(c1cc(Cl)c2cccnc2c1O)C(C)C (configuration not stated),0,65*,-1,-1
CN=c1sc2c(n1C)C(=O)c1ccccc1C2=O,13*,-6,1,1
Cc1cc(C)cc(-n2c(C)cc(/C=C3\C(=N)N4N=C(CC(C)C)SC4=NC3=O)c2C)c1,0,.,19,35*
CN(C)CCCN(C(=O)c1ccc([N+](=O)[O-])s1)c1nc2cc3c(cc2s1)OCCO3,0,34,-2,-6
CCN1CCN(C2=C(NS(=O)(=O)c3ccc(Br)cc3)C(=O)c3ccccc3C2=O)CC1,7.7*,.,0,6
COc1cccc(OC)c1-c1nn2c(-c3cc(-c4ccccc4)n[nH]3)nnc2s1,0,0,-2,52*
Nc1cc2nsnc2cc1Br,6.6*,113,-4,3
COc1ccc(CNCC(O)COc2ccc(C(C)(C)c3ccccc3)cc2)cc1 (configuration not stated),1,.,6,-3
O=S(=O)(NCC(c1ccccc1)N1CCC(O)CC1)c1ccc(Cl)cc1 (configuration not stated),0,.,0,-6
Cc1ccc(-c2nc3ccccc3nc2-c2ccccc2)cc1,0,.,-1,-2
Cc1cccc(Nc2nc(N)nc(CCl)n2)c1C,0,80*,1,-5
Cc1cc(N(CCO)CCO)ccc1N=Nc1cc(F)ccc1F,0,73*,5,-10
CCc1nc2ccc(C(=O)N3CCNC(=O)C3)cn2c1N(C)CCC(C)C,0,-2,0,2
COc1ccc(OC)c(Cc2nnc(CCC(=O)N3CCN(C4CCCC4)CC3)o2)c1,1,-6,-1,2
O=C(Nc1ccccc1N1CCOCC1)c1ccccc1NS(=O)(=O)c1ccc(F)cc1,0,-6,5,-4
O=C(NCc1ccco1)c1cc(-c2ccccc2)nc2ccccc12,0,.,-3,-4
CCOc1cc(N2CCOCC2)c(OCC)cc1NC(=O)c1c(C)noc1C,0,7,0,-2
N#Cc1ccc(C23CC4(C2)[C@H](CN(P(=O)(c2ccccc2)c2ccccc2)[C@@H]4c2ccccc2)C3c2ccc(Cl)nc2)cc1 (some centres not stated),0,51*,0,23
Cc1ccc(N(C(=O)c2csnn2)C(C(=O)NC2CCCCC2)c2cccnc2)c(C)c1 (configuration not stated),0,.,0,2
CCOC(=O)c1cc(-c2ccccc2)sc1NC(=O)COC(=O)c1ccc(Cl)c(S(N)(=O)=O)c1,0,30,0,42*
COc1ccc(NC(=O)NCCc2cccc(Cl)c2)cc1OC,0,3,3,-1
CC(C)c1ccc(S(=O)(=O)/N=C2/C=C(Sc3ncn[nH]3)C(=O)c3ccccc32)cc1,0,.,1,83*
SMILES,aDG glyco up,TAG inh,MPTP block,NadD block
Cc1cccc(NC(=O)c2ccc([N+](=O)[O-])s2)n1,7.2*,.,17,-2
CC(C)(C)c1ccc(CN2N=Nc3ccccc3S2(=O)=O)cc1,-1,51*,-6,9
CCCNc1c(NS(=O)(=O)c2ccc(NC(=O)CC)cc2)c(=O)oc2ccccc12,6.5*,.,-1,-1
CCOC(=O)[C@]12Cc3c(cc(OC)c(OC)c3OC)[C@H]1N(C1CCCCC1)C(=O)c1cc(OC)ccc12,0,.,-2,4
Cc1ccc(S(=O)(=O)/N=C2/C=C(Sc3ncn[nH]3)C(=O)c3ccccc32)cc1,0,.,9,50*
CC(C)C(NC(=O)c1ccco1)C(=O)OCC(=O)Nc1ccc(C(N)=O)cc1 (configuration not stated),0,-9,0,0
CCN(CC)CCCNc1nc2cc(OC)c(OC)cc2c2nc(-c3cccnc3)nn12,0,10,-1,-6
CCOc1ccc(C(=O)COC(=O)Cn2cnc3c2c(=O)n(C)c(=O)n3C)cc1,0,-17,0,-7

# High-throughput results deposited in PubChem BioAssay by Sanford-Burnham Center for Chemical Genomics.
